19 compounds from PubChem BioAssay (EPA / NIEHS) can be followed below.

Records with an inconclusive call do not appear. Calls of active or inactive are those of the source. How the source made its calls: active means hit-call score of the fitted dose curve at least 0.9, where 1 is the maximum; inconclusive means response in the unintended direction; inactive means score below 0.9.

The target in the test is human Thyroid Receptor alpha (THRa1), THRA (gene 7067) (UniProt P10827). As to the kind of experiment: ATG_THRa1_TRANS: Attagene TRANS-FACTORIAL HepG2 Assay for human Thyroid Receptor alpha (THRa1) (AID 2283014). An outline of the steps: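 HepG2 cells transiently transfected with multiplexed GAL4-UAS reporter units for exogenous chimeric THRa1-Gal4; reporter mRNA measured 24 h after dosing by RT-PCR, 6-FAM labelling, HpaI digestion and capillary electrophoresis. Gain-of-signal fitted versus DMSO baseline.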
Chain of human Thyroid Receptor alpha (THRa1), THRA (gene 7067) (P10827 whole entry, looked up, the tested form may be a part): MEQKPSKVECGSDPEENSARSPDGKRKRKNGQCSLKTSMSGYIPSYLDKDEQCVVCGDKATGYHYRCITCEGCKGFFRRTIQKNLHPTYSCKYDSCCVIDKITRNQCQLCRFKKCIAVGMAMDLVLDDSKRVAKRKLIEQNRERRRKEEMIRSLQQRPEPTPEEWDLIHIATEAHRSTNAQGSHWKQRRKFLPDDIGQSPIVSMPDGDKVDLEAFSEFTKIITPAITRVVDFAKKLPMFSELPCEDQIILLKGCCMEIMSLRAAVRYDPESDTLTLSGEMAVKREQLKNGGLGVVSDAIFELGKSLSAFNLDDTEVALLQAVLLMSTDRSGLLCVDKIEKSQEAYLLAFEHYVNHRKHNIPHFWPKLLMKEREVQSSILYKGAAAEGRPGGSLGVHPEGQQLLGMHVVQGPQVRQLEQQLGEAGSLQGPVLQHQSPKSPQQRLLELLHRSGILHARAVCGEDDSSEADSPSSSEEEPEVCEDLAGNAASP
Regarding `CCOCCOCC`, the result was inactive.
For the compound `COc1cc([N+](=O)[O-])ccc1N`, the call was inactive.
On the same count and under the same terms, in the case of `CC(O)COc1ccccc1` (centres undefined) it was “inactive”; in that of `Oc1cccc2c(O)cccc12`, “inactive”; in that of `O=C1Cc2ccccc2N1c1c(Cl)cccc1Cl`, “inactive”.
As to `FC(F)(F)C(F)(F)C(F)(F)Br`, the call was inactive.
`CCCCCCCCCCCCCCCC(=O)OC`: the compound was called inactive.
Still for that read-out and setting: in the case of `CCC(=O)C=Cc1ccc(OC)cc1` it was “inactive”.
As for `CCOC(=O)c1nc(C(Cl)(Cl)Cl)n(-c2ccc(Cl)cc2Cl)n1`, the AC50 was 2110 nM (active).
For `O=C1OC(=O)c2cc(-c3ccc4c(c3)C(=O)OC4=O)ccc21`, the result was inactive.
`Cc1ccc(S(=O)(=O)O)cc1`: the result was inactive.
As to `CC=O`, the call was inactive.
Same read-out and setting: as for `CCN(CC)CC`, the entry is “inactive”.
On the same count and under the same terms, as for `c1cc2cccc3c4cccc5cccc(c(c1)c23)c54`, the entry is “inactive”; as for `C/C=C/C(=O)C1=C(C)CCCC1(C)C`, “inactive”; as for `FC1(F)C=CC(F)(F)C1(F)F`, “inactive”.
`CCc1ccccc1O`: the compound was classed as inactive.
As to `CC(=O)CC(C)C`, the outcome was inactive.
As for `O=C(Nc1ccc(Cl)c(Cl)c1)c1cc(Cl)cc(Cl)c1O`, the AC50 is 1350 nM (active).

For orientation: AC50 means the concentration at which the activity in the assay is half-maximal.
